Shown are actives, neighbours in structure and some others; about 2.2% of the full set was active somewhere.
aSyn 5UTR inh – MLPCN primary screen, SNCA 5' untranslated region. alpha-synuclein 5'UTR reporter, inhibitor activity. inhibition, % (tested at 7.5 µM). 0.82% of 300,000 active; in the data active = inhibition above about 60%; inconclusive = no clear call, values can overlap the other calls;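 note: H4 neuroglioblastoma cells stably carrying SNCA 5'UTR luciferase fusion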
Ba/F3 V617F tox – loss of viability in JAK2V617F-driven Ba/F3 cells. Ba/F3 EpoR-JAK2V617F viability, ATP luminescence. 1.1% of 220,000 active. inhibition, % at 5.6 µM;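 active = inhibition above the campaign mean plus 3 SD over all tested compounds, cut at about 24% in these data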;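 note: cytokine-independent growth of Ba/F3 cells driven by EpoR plus mutant JAK2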
IEC-6 cytotox – IEC-6 cytotoxicity, counter-screen for KLF5 inhibitors | luminescence viability | inhibition, % at 5 µM | 0.78% of 290,000 active; in the data active = inhibition above about 22%
BaF3 tox – parental Ba/F3 viability inhibition as JAK2V617F counter-screen. CellTiter-Glo ATP luminescence. inhibition, % at 5.6 µM. 1.1% of 220,000 active. AID 1486;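 active = inhibition above a per-campaign cutoff, the mean inhibition of all tested compounds plus 3 SD, cut at about 27% in these data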
APP transl inh – APP translation inhibition; SH-SY5Y APP 5'UTR-luciferase reporter, luminescence; inhibition, % at 2 µM; 0.82% of 190,000 active;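 active = inhibition above a set limit, derived from the sample mean plus 3 SD, cut at about 45% in these data; inconclusive = one replicate passes the limit while the other fails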
KLF5 inh – suppresses KLF5 promoter-driven expression; DLD-1 KLF5 promoter-luciferase reporter, luminescence; inhibition, % at 5 µM; 0.23% of 290,000 active; AID 1700;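 active = inhibition above a per-plate limit of that plate's mean compound inhibition plus 3 SD, cut at about 60% in these data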;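 note: higher means less KLF5 promoter-driven luciferase light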
Numbers stand for hits; – = inactive; ? = inconclusive; · = no result given.

SMILES	aSyn 5UTR inh	Ba/F3 V617F tox	IEC-6 cytotox	BaF3 tox	APP transl inh	KLF5 inh
O=C(O)c1ccc(NC(=O)N2C[C@H]3C[C@@H](C2)c2cccc(=O)n2C3)cc1	–	·	–	·	·	–
COc1cc(N2C(=O)CC(=O)NC2=O)cc(OC)c1OC	–	·	–	·	·	–
C=C(C=O)CC1CC(O)[C@]2(C)OC3CC4OC5C[C@]6(C)O[C@]7(C)CCC8OC9C[C@]%10(C)OC%11C(C)=CC(=O)OC%11CC%10OC9C[C@@H](C)C8OC7CC6O[C@]5(C)CC5OC5C4OC3CC2O1 (stereo partly drawn)	114	97	–	97	96	–
CC(=O)c1cn(Cc2ccccc2F)c2ccccc12	–	·	–	·	·	–
C[N+](C)(N)CCOC(=O)C(O)(c1ccccc1)C1CCCCC1 (stereo not drawn)	–	·	·	·	·	·
C[C@]12CCC(=O)CC1CCC1C2CC[C@]2(C)C(OC(=O)CCC(=O)O)CCC12 (stereo partly drawn)	–	·	–	·	·	–
CC(C)[N+](C)(CCC(C(N)=O)(c1ccccc1)c1ccccc1)C(C)C	–	–	–	–	–	–
O=c1[nH]c(=O)n(-c2ccccc2)c(O)c1/C=C1/C(c2ccccc2)=Nc2ccccc21	–	80	55	68	68	–
Clc1ccc(C[n+]2c(-c3ccccc3)cc(-c3ccccc3)cc2-c2ccccc2)cc1	–	·	·	·	·	·
Cc1cc(OC(=O)N(C)C)nc(SCc2c(Cl)cccc2Cl)n1	–	–	–	–	·	–
Cc1nn(Cc2ccc(Cl)cc2Cl)c(Cl)c1C(=O)O	–	–	–	–	–	–
Clc1ccc2[nH]c3c(c2c1)CCNC3	–	·	–	·	·	–
CN1CC=C(c2c[nH]c3ccccc23)CC1	–	29	–	61	–	–
CP(C)(=O)CCC(=O)O	–	–	–	36	–	–
COc1ccc(CNCCc2ccc3c(c2)OCO3)cc1Br	–	·	–	·	·	–
CCOc1cccc(CNCCc2c(C)[nH]c3ccc(OC(F)(F)F)cc23)c1O	113	·	–	·	·	–
CC(=O)OC(C)(C)/C=C/C(=O)[C@](C)(O)[C@H]1[C@H](O)C[C@@]2(C)[C@@H]3CC=C4[C@H](C[C@H](O)C(=O)C4(C)C)[C@]3(C)C(=O)C[C@]12C	·	101	98	88	90	83
Nc1ncnc2c1ccn2[C@@H]1O[C@H](CO)[C@@H](O)[C@H]1O	107	·	·	·	·	·
COC1CC(OC2CCC3(C)C(CCC4C3CCC3(C)C(C5=CC(=O)OC5)C(OC(C)=O)CC43O)C2)OC(C)C1OC1OC(COC2OC(CO)C(O)C(O)C2O)C(O)C(O)C1O (stereo not drawn)	115	·	·	·	·	·
CC(=O)Nc1ccc(OC(=O)N2CCCCC2)cc1	69	–	–	–	–	–
c1ccc2c(CN3CCCCCCC3)c[nH]c2c1	–	49	–	38	–	–
N=C1c2ccccc2CN1c1ncccn1	–	–	–	–	–	–
COC(=O)C1=C(c2cc3ccccc3o2)C[C@@H]2CC[C@H]1N2C(=O)N1CCCCC1	66	·	·	·	·	·
O=C1N(c2nncs2)CCN1[N+](=O)[O-]	–	–	–	–	·	–
NC(=S)c1cn(C2OC(CO)C(O)C2O)c2ncnc(N)c12 (stereo not drawn)	105	99	100	104	·	110
SMILES	aSyn 5UTR inh	Ba/F3 V617F tox	IEC-6 cytotox	BaF3 tox	APP transl inh	KLF5 inh
COc1ccc(-c2cc(=O)oc3c(C)c(OC(C)C(=O)N4C[C@H]5C[C@@H](C4)c4cccc(=O)n4C5)ccc23)cc1 (stereo partly drawn)	–	·	–	·	·	–
CC(=O)c1cn(Cc2ccccc2C#N)c2ccccc12	–	46	–	67	–	–
O=[N+]([O-])c1ccccc1-c1cc(-c2ccccc2)cc(-c2ccccc2)[n+]1Cc1ccccc1Cl	64	·	·	·	·	·
CN(C)c1ccc(/C=C/C=C/c2sc3ccccc3[n+]2C)cc1	?	99	–	79	·	–
CC(C)n1c(O)c(C2c3cc(Cl)ccc3Oc3[nH]c(=O)n(C(C)C)c(=O)c32)c(=O)[nH]c1=O (stereo not drawn)	–	–	–	–	·	–
c1ccc2c(CN3CCN(C4CCCCC4)CC3)c[nH]c2c1	–	–	–	–	–	–
N=c1c2c(n(Cc3ccc(Cl)cc3Cl)c3c1CCC3)CCCC2	–	92	–	70	–	–
CCC1(OC(=O)CN)C(=O)OCc2c1cc1n(c2=O)Cc2cc3ccccc3nc2-1 (stereo not drawn)	103	99	96	96	·	104
O=c1[nH]c(O)c(/C=C2\C=Nc3ccc(OCc4ccccc4)cc32)c(=O)[nH]1	–	·	–	·	·	–
CCCCCCCSc1cc(OC)c(CCNC)cc1OC	121	–	–	–	–	–
CCC[N+]12CCC(CC1)C(=C(c1ccccc1)c1ccccc1)C2	–	–	–	36	–	–
CCn1c(NN=O)nc2ccccc21	74	–	–	–	–	–
CC12CC[C@H]3[C@@H](CCC4(O)C[C@H](O)CCC34/C=N/NC(=O)c3ccccc3O)C1(O)CCC2C1=CC(=O)OC1 (stereo partly drawn)	77	–	–	–	·	–
COc1ccc(C(CNC(=O)CCc2ccsc2)N(C)C)cc1 (stereo not drawn)	–	·	–	·	·	–
Cc1ccc(C)c(OCc2cc(C(=O)N3C[C@H]4C[C@@H](C3)c3cccc(=O)n3C4)no2)c1	–	·	–	·	·	–
COC(=O)c1nc(-c2ccc3c(n2)C(=O)C(N)=C(OC)C3=O)c(N)c(-c2ccc(OC)c(OC)c2O)c1C	97	–	–	–	·	–
COc1ccc(-[n+]2c(-c3ccccc3)cc(-c3ccccc3)cc2-c2ccccc2)cc1	81	·	·	·	·	·
Cn1c(O)c(C=NCCCCCCCCCCC(=O)O)c(=O)n(C)c1=O	–	–	–	–	·	–
O=[N+]([O-])c1ccc(CN2CC=C(c3ccccc3)CC2)cc1	–	·	–	·	·	–
CCCCCSc1cc(OC)c(CCNC)cc1OC	–	–	–	–	–	–
O=C(NC(=S)N1C[C@H]2C[C@H](C1)c1cccc(=O)n1C2)c1ccc(Cl)cc1Cl	–	·	–	·	·	–
CCOc1ccc(-n2c(O)c(N=Nc3c(C)n(C)n(-c4ccccc4)c3=O)c(=O)[nH]c2=O)cc1	–	–	–	–	·	–
C1=C(c2c[nH]c3ccccc23)CCN(Cc2ccccc2)C1	–	97	–	76	–	–
CC[n+]1c(/C=C/N(C)c2ccccc2)sc2ccc(Cl)cc21	–	80	–	72	–	–
CC12CC[C@H]3[C@@H](CCC4(O)C[C@H](O)CCC34/C=N/NC(=O)c3ccccc3F)C1(O)CCC2C1=CC(=O)OC1 (stereo partly drawn)	64	–	–	–	·	–
CC(=O)OC1CC[C@]2(C#N)[C@H]3CC[C@]4(C)[C@H](C5C=CC(=O)O5)CCC4(O)C3CCC2(O)C1 (stereo partly drawn)	85	·	–	·	·	–
CCOc1ccc(-c2cc(C)[n+](CCO)c(-c3ccc(OCC)cc3)c2)cc1	–	57	–	72	–	–
CCOc1ccc(-c2cc(C)[n+](CCc3ccc(OC)c(OC)c3)c(-c3ccc(OCC)cc3)c2)cc1	–	·	–	·	·	–

From PubChem BioAssay
